# Screening data: PubChem, National Center for Advancing Translational Sciences (NCATS)
# Shown are actives, neighbours in structure and some others; about 3.9% of the full set was active somewhere.
# ATXN2 expr inh: reduces ATXN2 reporter expression in HEK-293 cells; HEK-293 ATXN2-luciferase reporter, luminescence, 24 h; Potency, µM (series often up to 57 µM), for the others: at the highest dose activity change, negative = inhibition, most hits filed as inhibitors; 360,000 compounds, 0.72% hits; AID 1745845; note: % is set by controls: 0 for no effect and ±100 for the full control effect; nearly all actives have a fitted effect of over 55% in size
#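 ATXN2-luciferase reporter cells (luciferase flanked by upstream and downstream ATXN2 gene portions) were treated 24 h at 37 °C with compounds at up to 57 uM. SteadyGlo luminescence gave expression; GF-AFC fluorescence gave viability.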
# HT1080-NT tox: kills 2HG-producing HT-1080-NT fibrosarcoma cells. 360,000 compounds, 1.6% hits. HT-1080-NT fibrosarcoma viability, CellTiter-Glo ATP luminescence, 48 h. AID 686970. Potency, µM (top dose mostly 46.1 µM), for inactives: top-dose activity, negative = less viability, hits mostly cytotoxic;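 note: NT is the 2HG producing partner of a matched IDH1 knockdown line; 0% = DMSO-treated cells and -100% = media-only wells without cells; nearly all actives have a fitted effect of over 55% in size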
#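 Viability of the 2HG-overproducing fibrosarcoma line after 48 hours of compound exposure at 37 degrees C was determined by luminescence with CellTiter-Glo, and concentration-effect curves were then fitted and categorized.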
# S2 tox: reduces viability in counter-screen for ATXN expression inhibitors; 400,000 compounds, 0.49% hits; S2 cells (HEK-293 line with an ATXN2-luciferase reporter) viability, CellTiter-Fluor protease fluorescence, 24 h; Potency, µM (doses to about 56.7 µM), usual class: cytotoxic; note: nearly all actives have a fitted effect of over 40% in size
# TGFb inhibitor: TGF-b pathway inhibition | HepG2 CAGA-GFP TGF-b/SMAD3 reporter, GFP fluorescence, 18 h; TGF-beta stimulated, 500 pg/mL final | Potency, µM (highest dose often 46.1 µM), for inactives: top-dose activity, negative = inhibition, usual class: inhibitors | 410,000 compounds, 1.2% hits; note: % is set by controls: 0 for no effect and ±100 for the full control effect; nearly all actives have a fitted effect of over 65% in size
#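 HEPG2 CAGA-GFP cells (1000/well, DMEM with 1% FBS) were pre-incubated 2 h at 37 degrees C, given compound by pin tool, then stimulated with TGF-beta at 500 pg/mL final for 18 h before per-cell GFP fluorescence imaging.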
# HT1080 IDH1KD tx: toxicity to HT-1080 IDH1 knockdown cells (counter line). HT-1080 IDH1 knockdown viability, ATP luminescence, 48 h. 360,000 compounds, 2% hits. Potency, µM (series often up to 46.1 µM), inactives show top-dose activity, negative = toxicity, hits mostly cytotoxic;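 note: 0% = DMSO wells and -100% = cell-free medium wells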
#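 After a 2 h attachment period, IDH1KD HT-1080 cells took pin-transferred compound for 48 h at 37 °C; ATP-based luminescence after 10 min room-temperature reagent incubation reported viability.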
# HepG2 viability: HepG2 cytotoxicity, counter-screen for TGF-b inhibitors | AID 588856 | Potency, µM (top dose mostly 46.1 µM), for the others: top-dose activity change, negative = cytotoxicity, hits mostly cytotoxic | HepG2 CAGA-GFP viability, ATP luminescence, 18 h | 410,000 compounds, 0.76% hits
#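 HepG2 CAGA-GFP cells (1000/well, DMEM with 1% FBS) received compound, then TGF-beta at 500 pg/mL final, and were incubated 18 hours at 37 degrees C. Viability was read by CellTiter-Glo luminescence. Media-only wells were set as complete cell-killing and DMSO as no toxicity.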
# An asterisk follows results filed as active; i = inactive; ? = inconclusive; · = no result shown. Calls come from the whole dose curve; as a rule, active = well fitted curve in the direction sought with a large enough effect; inconclusive = small, poorly fitted or top-dose-only effect, or another doubt; inactive = no such curve, though single readings can be large; an effect the other way counts as inactive or inconclusive. Potency is the fitted concentration of half-maximal effect.
SMILES,ATXN2 expr inh,HT1080-NT tox,S2 tox,TGFb inhibitor,HT1080 IDH1KD tx,HepG2 viability
Cc1c(C(=O)NCCc2ccc(S(N)(=O)=O)cc2)sc2nc3n(c(=O)c12)CCCC3,·,·,·,1%,·,3%
Cc1ccc(-c2n[nH]c(=S)n2-c2ccccc2)cc1,0%,11%,i,7%,12%,2%
CCCOc1ccccc1NC(=O)/C=C/C(N)=O,-32%,?,·,?,10µM*,-31%
COc1cccc(NC(=O)CCc2nnc3n(Cc4ccccc4Cl)c(=O)c4ccccc4n23)c1,·,·,·,?,·,-6%
CCC(C)(C)c1ccc(OCCCC[n+]2ccc(C)cc2)c(C(C)(C)CC)c1,20µM*,?,?,16µM*,?,13µM*
CC(C)(C)NC(=O)C(c1ccccc1F)n1c(=O)c(-c2cc3ccccc3[nH]2)nc2ccccc21 (stereo not given),·,-15%,·,·,?,·
CCCCN1C(C(=O)c2ccccc2)=C(OC(=O)CC)c2ccccc2S1(=O)=O,?,·,?,?,·,-45%
CCN1C/C(=C/c2cccc([N+](=O)[O-])c2)C(=O)/C(=C/c2cccc([N+](=O)[O-])c2)C1,3.2µM*,4.1µM*,4µM*,?,3.3µM*,-53%
CC(CNC(=O)c1ccc(CSc2nc3ccncc3n2Cc2cccc(F)c2)cc1)c1ccccc1 (stereo not given),-34%,·,?,10µM*,·,-20%
CS(=O)(=O)c1ccc(Nc2nc(C(N)Cc3ccc(C(F)(F)F)cc3)cs2)cc1 (stereo not given),?,18µM*,i,?,?,-55%
O=C(CCC(=O)c1ccc(F)cc1)Nc1ccc(Cl)cc1,-20%,·,i,-4%,·,-26%
CCOc1ccc(/C=C/c2nc(C#N)c(NCCc3ccccc3)o2)cc1,·,·,·,-9%,·,-6%
CC(C)(C)C(=O)NC(=S)NNC(=O)c1ccc(-c2ccccc2)cc1,·,8.2µM*,?,10µM*,7.3µM*,-51%
Cc1ccccc1NC(=O)C1CCN(C(=O)c2cnn(-c3ccccc3)c2-n2cccc2)CC1,-7%,·,i,-22%,·,-12%
COc1ccc(OC)c(CNC(=O)c2ccccc2NC(=O)c2nsc3ccccc23)c1,12%,·,i,-19%,·,-12%
CC(C)Oc1cc(NC(=O)CSCC(=O)Nc2cccc(C(F)(F)F)c2)c(Cl)cc1Cl,?,-20%,?,11µM*,?,-87%
CCOc1cc(/C=N/N=C(\N)c2nonc2N)cc(Br)c1OCc1cccc2ccccc12,?,23µM*,?,?,18µM*,11µM*
Cc1ccc(CNC(=O)c2nc(-c3ccc(Cl)cc3)n3c2CCCCC3)cc1,?,·,?,?,·,-25%
CC1=C(C)/C(=N\OS(=O)(=O)c2ccccc2)C=CC1=O,10µM*,7.1µM*,11µM*,?,8.9µM*,14µM*
COc1cccc(NC(=O)/C=C/c2ccc(S(=O)(=O)N3CCOCC3)cc2)c1,22µM*,2%,i,-9%,-2%,-19%
NC(COCc1ccccc1)c1csc(Nc2cc(Oc3ccccc3)ncn2)n1 (stereo not given),?,23µM*,?,?,?,-101%
CCOc1cc(CNCc2ccncc2)cc(Br)c1OCc1ccc(F)cc1,?,?,?,-4%,11µM*,-45%
COc1ccc(C2c3c(-c4ccccc4)n[nH]c3C(=O)N2c2ccc(C(=O)O)cc2)cc1 (stereo not given),-25%,5%,i,6%,-8%,16%
Cc1cccc(N2CCN(C(=O)c3cccn3-c3nnc(N4CCCCC4)s3)CC2)c1C,·,·,·,?,·,-51%
